High-throughput results: PubChem, National Center for Advancing Translational Sciences (NCATS)
HT1080 IDH1KD tx – kills HT-1080 cells with IDH1 knockdown; hit rate 2% among 360,000; AID 686971; HT-1080 IDH1 knockdown viability, ATP luminescence, 48 h; Potency, µM (series often up to 46.1 µM), for inactives: top-dose activity, negative = toxicity, actives largely listed as cytotoxic;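 further: potency means the concentration at half of the fitted maximal effect; 0% = DMSO wells and -100% = cell-free medium wells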
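After a 2 h attachment period, IDH1KD HT-1080 cells took pin-transferred compound for 48 h at 37 °C; ATP-based luminescence after 10 min room-temperature reagent incubation reported viability.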
Giardia kill – Giardia lamblia killing. Giardia lamblia trophozoite viability. activity change, % at 7.66 µM, hits read low. hit rate 0.15% among 340,000; in the data active means activity change below about -80%; inconclusive means between about -30% and that limit;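 further: parasites exposed to compound for two days anaerobically before the ATP read; on the % scale 0 is the no-effect control and ±100 the full control effect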
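Trophozoites 100 cells/well + cpd; 48 hrs, 37 deg C, anaerobic. ATPLite 1-Step added, 15-30 min RT, luminescence read (ATP-based viability).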
TGFb SMAD3 inh – inhibitors of TGF-b signaling; HepG2 CAGA-GFP TGF-b/SMAD3 reporter, GFP fluorescence, 18 h; TGF-beta stimulated, 500 pg/mL final; Potency, µM (highest dose often 46.1 µM), for the others: at the top dose activity, negative = inhibition, actives largely listed as inhibitors; hit rate 1.2% among 410,000; further: potency means the concentration at half of the fitted maximal effect; on the % scale 0 is the no-effect control and ±100 the full control effect; nearly all actives have a fitted effect of over 65% in size
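TGF-beta reporter screen: HEPG2 CAGA-GFP, 1% FBS, 500 pg/mL TGF-beta final, 18 h; per-cell GFP summed per well; curves fitted and categorized by class.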
HepG2 tox – counter-screen for TGF-b inhibitors: cytotoxicity in HepG2 cells | AID 588856 | Potency, µM (doses to about 46.1 µM), inactives show top-dose activity change, negative = cytotoxicity, actives largely listed as cytotoxic | HepG2 CAGA-GFP viability, ATP luminescence, 18 h | hit rate 0.76% among 410,000; further: potency means the concentration at half of the fitted maximal effect
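CellTiter-Glo luminescence gave cytotoxicity after 18 hours at 37 degrees C. The cells were HepG2 CAGA-GFP in 1% FBS DMEM, stimulated with 500 pg/mL TGF-beta after compound addition. %Activity was normalised to no-cell wells (complete cell-killing) and DMSO (no toxicity), and curves were fitted and classified.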
IL-1B inflam inh – inflammasome signaling inhibition, IL-1 beta readout; THP-1 LPS/ATP IL-1B secretion, AlphaLISA, 16 h; active compounds read low; activity change, % at 57.5 µM; hit rate 4.7% among 360,000; AID 743279; in the data active means activity change below about -50%; inconclusive means mostly about -30% to -49%; further: on the % scale 0 is the no-effect control and ±100 the full control effect
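THP-1 cells pretreated 1 hr with compounds (up to 57.5 uM final), then stimulated with LPS (250 ng/mL final) plus ATP (1.25 mM final); secreted IL-1B measured by AlphaLISA after 16 hr, decreased signal indicating inhibition.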
HT1080-NT tox – kills 2HG-producing HT-1080-NT fibrosarcoma cells. HT-1080-NT fibrosarcoma viability, CellTiter-Glo ATP luminescence, 48 h. Potency, µM (titrated, usually from 46.1 µM), for the others: top-dose activity, negative = less viability, hits mostly cytotoxic. hit rate 1.6% among 360,000. AID 686970;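 further: NT is the 2HG producing partner of a matched IDH1 knockdown line; potency means the concentration at half of the fitted maximal effect; 0% = DMSO-treated cells and -100% = media-only wells without cells; nearly all actives have a fitted effect of over 55% in size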
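HT-1080-NT fibrosarcoma cells (2HG-overproducing), 750 cells/well in RPMI with 5% FBS, dosed after 2 h and incubated 48 h at 37C. CellTiter-Glo luminescence normalized to DMSO and no-cell wells; concentration-response curves fitted and classed.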
* hit, by the source's call; ? = inconclusive; / = no result given. Shown are actives, neighbours in structure and some others; about 6.5% of the full set was active somewhere. Unless noted, the call rests on the fitted dose curve; in most records, active means well fitted curve in the direction sought with a large enough effect; inconclusive means small, poorly fitted or top-dose-only effect, or another doubt; inactive means no such curve, though single readings can be large; an effect the other way counts as inactive or inconclusive.

SMILES	HT1080 IDH1KD tx	Giardia kill	TGFb SMAD3 inh	HepG2 tox	IL-1B inflam inh	HT1080-NT tox
O=C(CSc1nc2ccccc2c(=O)n1-c1ccccc1)NCC1CCCO1 (configuration not stated)	17%	-14	-16%	-10%	-7	22%
COc1ccc(C)cc1NC(=O)c1nn(C)c(C(=O)Nc2cc(C)ccc2OC)c1[N+](=O)[O-]	-2%	-11	23%	-3%	?	12%
CCc1c(-c2ccccc2)ncn1Cc1cccc(-c2ccccc2)c1	?	/	/	/	-22	?
Cc1cccc(Cn2nnc3c2C(=O)c2ccccc2C3=O)c1	?	?	3.2µM*	-58%	11	?
Cc1ccc(Cn2c(C(CO)Nc3nc(-c4ccc(F)cc4)cs3)nc3ccccc32)cc1 (configuration not stated)	?	10	-3%	16%	-69*	?
CC1CCN(S(=O)(=O)c2ccc3nc(NCc4ccc(N(C)C)cc4)ccc3c2)CC1	/	/	?	-12%	/	/
CCCCOc1ccc(C(=O)N/C(=C/C=C/c2ccccc2)C(=O)NCCO)cc1	-8%	-1	?	-2%	-53*	-3%
CCOc1ccc2[nH]c(=O)c(CN(Cc3ccc(F)cc3)C(=O)c3ccco3)cc2c1	23µM*	-4	?	0%	-21	?
O=C(O)[C@@H]1[C@@H]2C[C@@H]2CN1c1ncccc1[N+](=O)[O-]	2%	-12	12%	4%	12	2%
CCN(CC)S(=O)(=O)c1cc(C(=O)Nc2cc(C)on2)c(Cl)cc1Cl	?	8	-10%	-20%	-94*	-26%
CC(C)(CNC(=O)/C=C/c1ccc(F)cc1)CNC(=O)/C=C/c1ccc(F)cc1	?	5	-10%	-34%	-88*	?
CCOC(=O)c1c(NC(=O)CSc2n[nH]c(N)n2)sc(CC)c1C	-29%	9	?	-39%	-92*	-29%
CCCSc1cc(NCCOC(=O)CCC)c([N+](=O)[O-])c2nonc12	?	13	?	-9%	-19	-2%
COc1ccccc1-c1cc(C(F)(F)F)nc(N2CCCC2)n1	5%	-29	-21%	-14%	30	1%
NS(=O)(=O)c1ccc(CCNCc2ccccc2OCc2ccc(Cl)cc2)cc1	15µM*	10	?	-91%	-81*	23µM*
CN(c1ccccc1)c1ccc(/C=C/[N+](=O)[O-])cc1	5.8µM*	13	?	7.9µM*	-107*	5.2µM*
Cc1ccc(NN2C(=O)C=C(c3ccc(Cl)cc3)C2=O)cc1	?	-2	?	-54%	-103*	?
O=C(Nc1ccc(F)cc1)N1CCN(c2ccc3nnc(-c4ccc(F)cc4)n3n2)CC1	?	6	-6%	13%	-21	?
O=C(/C=C/Sc1ccccc1)c1ccccc1	5.6µM*	-10	10µM*	16µM*	-104*	2.8µM*
Cn1c2c(c3cc([N+](=O)[O-])ccc31)CCCC2	15%	-6	3%	-12%	-16	28%
COc1ccc(/C=C/CN2CCCC(C(=O)c3ccc(OC)c(F)c3)C2)cc1 (configuration not stated)	-19%	11	-27%	-35%	-93*	-15%
Cc1cccn2c(=O)c(C=O)c(Sc3ncccn3)nc12	-27%	-11	-11%	7%	-65*	-22%
CC(C)c1c(C(=O)N/N=C/c2ccc(OCc3ccc(F)cc3)cc2)nnn1-c1nonc1N	-11%	-19	4%	-30%	23	-1%
